Assay results: PubChem BioAssay (NCI)
This is part of a sample that, as a whole, favours compounds with a hit. Of some 83,000 tested, about 20% had one in any assay.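 Cells were grown in 96-well plates and exposed to the test compound at a single concentration for 48 hours; results are reported as percent growth, with values below 10 considered active.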 The source made the active and inactive calls.

Experiments:
Assay in all cases: NCI-60 one-dose screen, 48 h (100 = growth as untreated, 0 = no growth, -100 = all killed)
Conditions in all cases: 10 µM unless noted
[1] = test system: HCT-15 colon
[2] = test system: HT29 colon
[3] = test system: SNB-75 CNS
[4] = test system: SNB-19 CNS
[5] = test system: U251 CNS
[6] = test system: PC-3 prostate
[7] = test system: SK-MEL-5 melanoma
[8] = test system: UACC-62 melanoma
[9] = test system: LOX IMVI melanoma
[10] = test system: SK-MEL-28 melanoma

| SMILES | growth [1] | growth [2] | growth [3] | growth [4] | growth [5] | growth [6] | growth [7] | growth [8] | growth [9] | growth [10] |
| --- | --- | --- | --- | --- | --- | --- | --- | --- | --- | --- |
| COc1cccc(N2CCN(c3cccc(C)n3)CC2)c1 | 105% (inactive) | 94.9% (inactive) | 133% (inactive) | 113% (inactive) | 97.7% (inactive) | 99.6% (inactive) | 92.4% (inactive) | 95.1% (inactive) | 103% (inactive) | 111% (inactive) |
| O=C(N/N=C/c1cccc(O)c1)c1ccc(C(F)(F)F)nc1Nc1cccc(C(F)(F)F)c1 | 11.5% (inactive) | 7.96% (active) | -5.22% (active) | 26.2% (inactive) | 2.76% (active) | -8.91% (active) | 8.39% (active) | 0.893% (active) | -18.2% (active) | 24.7% (inactive) |
| COc1cc(C2CC(C3C(=O)N(C)C(=O)N(C)C3=O)=NN2C=O)cc(OC)c1OC (stereo not given) | 102% (inactive) | 76.2% (inactive) | 94.8% (inactive) | 100% (inactive) | 96.3% (inactive) | 75.9% (inactive) | 113% (inactive) | 93.9% (inactive) | 97.7% (inactive) | 108% (inactive) |
| CC(C)OP(=O)(OC(C)C)c1ncc(-c2ccc(C(F)(F)F)cc2)c(NC2CCCCCC2)n1 | -7.06% [33.3 µM] (active) | -68.3% [33.3 µM] (active) | -18.6% [33.3 µM] (active) | -27.9% [33.3 µM] (active) | -87.4% [33.3 µM] (active) | -68% [33.3 µM] (active) | -87.2% [33.3 µM] (active) | -64.8% [33.3 µM] (active) | -63.3% [33.3 µM] (active) | -74.5% [33.3 µM] (active) |
| CC(NC(=O)Oc1cccc2ccccc12)c1ccccc1 (stereo not given) | 100% (inactive) | 104% (inactive) | 87.4% (inactive) | 105% (inactive) | 90.7% (inactive) | 84.9% (inactive) | 97% (inactive) | 89.2% (inactive) | 87.2% (inactive) | 110% (inactive) |
| CNCCCn1c2c(c3ccc(F)cc3c1=O)C(=O)c1cc(OC)cnc1-2 | -3.12% (active) | -20.9% (active) | -23.4% (active) | 11.9% (inactive) | -25.8% (active) | 6.67% (active) | -97.3% (active) | -33.4% (active) | -70.7% (active) | 9.85% (active) |
| Clc1ccc2nc(CI)c(CI)nc2c1 | 27.1% (inactive) | 100% (inactive) | 96.6% (inactive) | 97.1% (inactive) | 71.7% (inactive) | 84.8% (inactive) | 75% (inactive) | 81.9% (inactive) | 14.9% (inactive) | 113% (inactive) |
| O=C(C(=O)N1CCOCC1)c1cn(CCCn2cc(C(=O)C(=O)N3CCOCC3)c3ccccc32)c2ccccc12 | 104% (inactive) | 99.7% (inactive) | 94.7% (inactive) | 93.9% (inactive) | 102% (inactive) | 89.9% (inactive) | 100% (inactive) | 93.5% (inactive) | 104% (inactive) | 110% (inactive) |
| O=C1OC(Oc2ccccc2)(c2ccccc2)c2ccccc21 (stereo not given) | 99.7% (inactive) | 102% (inactive) | 97.2% (inactive) | 115% (inactive) | 91.4% (inactive) | 91.2% (inactive) | 112% (inactive) | 100% (inactive) | 89.2% (inactive) | 127% (inactive) |
| COc1ccc(C2CC(c3ccc4c(c3)OCO4)=NN2C=O)cc1 (stereo not given) | 102% (inactive) | 98% (inactive) | 76.4% (inactive) | 93.9% (inactive) | 102% (inactive) | 93.4% (inactive) | 95.9% (inactive) | 82.1% (inactive) | 95.4% (inactive) | 107% (inactive) |
| N#Cc1ccccc1C#Cc1ccccc1C#Cc1ccc(OCCCCCCOc2ccc(C#Cc3ccccc3C#Cc3ccccc3C#N)cc2)cc1 | 123% (inactive) | 111% (inactive) | 106% (inactive) | 108% (inactive) | 106% (inactive) | 99.5% (inactive) | 73.8% (inactive) | 83.3% (inactive) | 98.4% (inactive) | 113% (inactive) |
| CC(=O)Nc1ccc(C(=O)COc2ccc(/C=C3\CCc4ccccc4C3=O)cc2)cc1 | 102% (inactive) | 104% (inactive) | 116% (inactive) | 106% (inactive) | 98.6% (inactive) | 88.8% (inactive) | 98% (inactive) | 99.7% (inactive) | 99.9% (inactive) | 122% (inactive) |
| O=C(COc1cccc(/C=C2\Cc3ccccc3C2=O)c1)c1ccc(Cl)cc1 | 160% (inactive) | 69.6% (inactive) | 101% (inactive) | 96.5% (inactive) | 125% (inactive) | 90.3% (inactive) | 89.4% (inactive) | 91.4% (inactive) | 128% (inactive) | 104% (inactive) |
| COc1ccc(NC(=O)c2ccccc2-c2ccccc2)c(C(N)=O)c1 | 32.8% (inactive) | 11.4% (inactive) | -10.7% (active) | 39.8% (inactive) | 45.9% (inactive) | 32.8% (inactive) | 29.7% (inactive) | 55.7% (inactive) | 36.9% (inactive) | 59.7% (inactive) |
| CN[C@@H]1C(OC2[C@H](O[C@H]3[C@H](O)[C@@H](O)[C@H](N=C(N)N)[C@@H](O)[C@@H]3N=C(N)N)OC(C)[C@]2(O)CO)OC(CO)C(O)C1O (stereo not given in full) | 112% (inactive) | 98.5% (inactive) | 103% (inactive) | 113% (inactive) | 103% (inactive) | 108% (inactive) | 105% (inactive) | 114% (inactive) | 104% (inactive) | 104% (inactive) |
| Nc1nc(SCc2cccnc2)c2ncn(C3OC(CO)C(O)C3O)c2n1 (stereo not given) | 102% (inactive) | 106% (inactive) | 101% (inactive) | 98.7% (inactive) | 98.3% (inactive) | 89.4% (inactive) | 99.5% (inactive) | 84.8% (inactive) | 102% (inactive) | 111% (inactive) |
